Bioassay records from PubChem.
Compounds with a hit are over-represented: about 4% of the library has one in this group of screens.
AF4-AF9 inh: MLL-AF4/AF9 protein interaction inhibition; P42568; AlphaScreen, biotin-AF4 peptide binding to FLAG-AF9; actives 0.47% (n = 350,000); inhibition, % at 10 µM;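 active means every replicate reaching a set inhibition limit, whatever the replicate mean, cut at about 25% in these data; inconclusive means mean inhibition reaches that limit but some replicates miss it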
ERAP1 inh: blocks human ERAP1 aminopeptidase activity | inhibition, % at 10.7 µM | recombinant ERAP1, Leu-AMC fluorescence, 60 min | actives 0.15% (n = 340,000) | AID 652197;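 active means mean replicate inhibition of at least 30%, or all replicates individually reaching that 30% level; inactive means mean below 30% and not every replicate reaching it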
RAD52 inh: RAD52 (human) annealing inhibition | P43351 | recombinant RAD52 DNA annealing, FRET fluorescence | inhibition, % at 18.7 µM | actives 0.46% (n = 360,000) | AID 651710;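 active means every replicate showing at least 50% inhibition; inconclusive means mean inhibition at least 50% but not in every replicate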
Target sequence (P43351 whole entry, looked up): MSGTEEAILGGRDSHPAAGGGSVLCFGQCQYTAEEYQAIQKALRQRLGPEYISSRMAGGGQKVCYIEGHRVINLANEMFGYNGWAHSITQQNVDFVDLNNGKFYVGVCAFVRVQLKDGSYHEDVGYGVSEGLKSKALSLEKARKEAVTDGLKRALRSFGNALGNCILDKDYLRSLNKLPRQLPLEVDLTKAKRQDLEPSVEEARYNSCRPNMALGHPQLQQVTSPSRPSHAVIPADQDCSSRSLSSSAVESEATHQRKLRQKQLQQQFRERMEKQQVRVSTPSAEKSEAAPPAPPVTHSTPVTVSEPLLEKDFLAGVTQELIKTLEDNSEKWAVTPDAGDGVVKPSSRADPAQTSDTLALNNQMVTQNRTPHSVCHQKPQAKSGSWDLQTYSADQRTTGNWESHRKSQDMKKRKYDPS
DENV2 CPE: inhibitors of DENV2 cytopathic effect. DENV2-infected cells, cytopathic effect rescue, plate reader. CPE inhibition, % at 9.99 µM. actives 1.7% (n = 350,000). AID 651640; in the data active means CPE inhibition above about 20%, passing the limit was not always enough; inconclusive means no clear call, values can overlap the other calls; tested in BHK-21 cells
FGF22 binding: shifts melting point of recombinant human FGF22; Q9HCT0; recombinant FGF22 thermal shift, SYPRO orange fluorescence; percent of sucrose octasulfate shift, DMSO zero; activity (Tm shift, normalised), % at 9.99 µM; actives 1.5% (n = 340,000);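 active means mean Tm shift, scaled 0 neutral to 100 positive control, at about 1.3% or above, every replicate too, limit read from the data; inconclusive means no clear call, values can overlap the other calls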
Target sequence (Q9HCT0 whole entry, looked up): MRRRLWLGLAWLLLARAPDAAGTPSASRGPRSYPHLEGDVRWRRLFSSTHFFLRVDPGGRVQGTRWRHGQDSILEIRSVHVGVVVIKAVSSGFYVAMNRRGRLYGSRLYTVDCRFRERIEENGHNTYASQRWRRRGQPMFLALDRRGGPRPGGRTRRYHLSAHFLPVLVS
Large screens that a line does not name were inactive; ! = not confirmed by another sample.

Cc1ccc(-c2ccc3c(c2)O[C@@H](CN(C)C(=O)CN(C)C)[C@@H](C)CN([C@H](C)CO)S3(=O)=O)cc1	RAD52 inh 58.2, DENV2 CPE inconclusive
CCCCc1nc2cc(C(=O)NCc3cn(C)nc3C)ccc2o1	DENV2 CPE 47.3
CN(C)C(=O)C[C@@H]1CC[C@@H]2[C@H](COc3ccc(NC(=O)C4CCCCC4)cc3C(=O)N2C)O1	DENV2 CPE 28 (no result: AF4-AF9 inh, ERAP1 inh)
O=C(C[C@H]1CC[C@@H]2[C@H](COC[C@H](O)CN2Cc2ccc(F)cc2)O1)NCc1ccncn1	DENV2 CPE 27
C[C@@H]1CCCCO[C@H](CN(C)S(=O)(=O)c2cccs2)[C@H](C)CN([C@@H](C)CO)C(=O)c2cc(NC(=O)C3CCCCC3)ccc2O1	none
Nc1ccccc1C(=O)NN=Cc1cccc([N+](=O)[O-])c1	DENV2 CPE inconclusive
COC(=O)[C@]12C[C@H](CC(=O)N3CCC(c4ccccc4)CC3)C(=O)N(Cc3ccccc3)C1=C[C@H](C1CCCC1)O[C@@H]2C	DENV2 CPE 45
C[C@H](O)C#Cc1ccc2c(c1)O[C@@H](CN(C)C(=O)Nc1ccccc1)[C@@H](C)CN([C@@H](C)CO)S2(=O)=O	none
COc1ccc2c3c([nH]c2c1)[C@H](CO)N(C(=O)CN(C)C)CC31CCN(Cc2ccccc2Cl)CC1	AF4-AF9 inh 28
Cc1noc(C)c1S(=O)(=O)Nc1ccc2c(c1)C(=O)N([C@H](C)CO)C[C@H](C)[C@@H](CN(C)C(=O)Nc1ccc(F)cc1)OCCCC[C@H](C)O2	none
CS(=O)(=O)N1CC(=O)N2[C@H](CO)[C@H](c3ccc(C#Cc4cccc(F)c4)cc3)[C@@H]2C1	none (no result: FGF22 binding)
CN(C)c1ccc(C=C2C=C(c3ccccc3)OC2=O)cc1	none
COc1cccc2c1C(=O)c1c(O)c3c(c(O)c1C2=O)C[C@@](O)(C(=O)CO)C[C@@H]3OC1CC(N)C(O)C(C)O1 (stereo partly drawn)	none
O=C(Nc1ccc(F)cc1)Nc1ccc2c(c1)[C@H]1C[C@H](CC(=O)N3CCCCC3)O[C@@H](CO)[C@H]1O2	DENV2 CPE 21.2 (no result: AF4-AF9 inh, ERAP1 inh, RAD52 inh)
Cc1ccccc1-c1ccc(C2[C@@H]3CN(C(=O)Nc4cccc(F)c4)C[C@H]2N3)cc1 (stereo partly drawn)	RAD52 inh 72.2!, DENV2 CPE inconclusive (no result: FGF22 binding)
Cc1noc(C)c1S(=O)(=O)Nc1ccc2c(c1)C(=O)N([C@@H](C)CO)C[C@H](C)[C@@H](CN(C)S(=O)(=O)c1ccc(F)cc1)OCCCC[C@H](C)O2	RAD52 inh 75.1
O=C(C1CCOCC1)N1C[C@H]2[C@@H](c3ccccc31)[C@@H](CO)N2C(=O)Cc1ccccc1	none
CC1=C(C(=O)N(C(C)C)C(C)C)CC(CC(=O)NCCCCc2ccccc2)C(=O)N1Cc1ccccc1 (stereo not drawn)	none
CC(C)(C)c1cc(N)n2nc(C(C)(C)C)cc2n1	FGF22 binding 43.9
O=C(N/N=C\c1ccccn1)c1ccccc1O	FGF22 binding 44
C=CCN=c1scc(-c2ccc(F)cc2)n1/N=C/c1ccccn1	none (no result: DENV2 CPE)
COC(=O)[C@H](C)NC(=O)NCc1ccccc1	none (no result: ERAP1 inh)
CC(C)(C)NC(=O)c1nn(Cc2ccccc2)c(=O)c2ccccc12	FGF22 binding 43.4
O=C(c1cccnc1)N1C[C@H]2[C@@H](c3ccccc31)[C@@H](CO)N2Cc1ccc2c(c1)OCO2	DENV2 CPE 26
Cc1nc(SCc2ccc(O)c([N+](=O)[O-])c2)c([N+](=O)[O-])[nH]1	ERAP1 inh 55
Cc1noc(C)c1NC(=O)Nc1ccc2c(c1)C(=O)N([C@H](C)CO)C[C@H](C)[C@@H](CN(C)Cc1ccccc1)O2	DENV2 CPE 22.8
C[C@@H]1CCCCO[C@H](CN(C)C(=O)CCCN(C)C)[C@@H](C)CN([C@H](C)CO)C(=O)c2cc(NS(C)(=O)=O)ccc2O1	none
CC(=O)N[C@H]1CC[C@H](CC(=O)NCc2ccc(Cl)cc2)O[C@@H]1CO	none
CCOC(=O)N1CCN(C2=C(NS(=O)(=O)c3ccccc3)C(=O)c3ccccc3C2=O)CC1	AF4-AF9 inh 26.4
C[C@H](CO)N1C[C@H](C)[C@@H](CN(C)C(=O)Nc2cccc(C(F)(F)F)c2)OCc2ccccc2-c2c(n(C)c3ccccc23)C1=O	none
CC(C)NC(=O)N[C@@H]1CC[C@@H](CCNC(=O)C2CCOCC2)O[C@H]1CO	none
CC(=O)Nc1c(-c2ccccc2)nc2ncccn12	AF4-AF9 inh 48
COc1cc2c3nnc(-c4ccccc4)c-3cn(Cc3ccc(F)cc3)c2cc1OC	FGF22 binding 43.8 (no result: DENV2 CPE)
O=C(CN1CCN(C(c2ccccc2)c2ccccc2)CC1)Nc1ccc(N2CCOCC2)cc1	FGF22 binding 43.0
C[C@@H]1CN([C@H](C)CO)S(=O)(=O)c2ccc(/C=C/c3ccccc3)cc2O[C@H]1CN(C)C(=O)NC1CCCC1	none
Cc1noc(C)c1S(=O)(=O)Nc1ccc2c(c1)C(=O)N([C@H](C)CO)C[C@H](C)[C@@H](CN(C)Cc1ccc3c(c1)OCO3)OCCCC[C@H](C)O2	none
O=C(Cn1sc2ccccc2c1=O)Nc1ccc(F)cc1	FGF22 binding 43
CC=Cc1ccc2n(c1=O)C[C@H]1[C@H](CO)[C@@H](C(=O)N(C)C)N(Cc3cccc(F)c3)[C@@H]21 (mixture of isomers)	DENV2 CPE 56
C[C@H]1CN([C@@H](C)CO)C(=O)c2c(c3ccccc3n2C)-c2ccccc2CO[C@@H]1CN(C)C(=O)Nc1ccc(F)cc1	none
CC(C)CC#Cc1ccc([C@H]2[C@H](CO)N3C(=O)CN(C(=O)Nc4ccc(F)cc4)C[C@@H]23)cc1	none (no result: FGF22 binding)
COc1ccccc1NC(=O)N1CCCCN2[C@@H](CO)[C@H](c3ccc(-c4ccccc4)cc3)[C@@H]2C1	RAD52 inh 67.2
Cc1ccc(S(=O)(=O)Nc2cccc3c2O[C@H](CN(C)S(=O)(=O)c2ccc(C)cc2)[C@H](C)CN([C@@H](C)CO)C3=O)cc1	none (no result: AF4-AF9 inh, ERAP1 inh)
CCOC(=O)C1CCCN(c2c(N3CCOCC3)c(=O)c2=O)C1 (stereo not drawn)	DENV2 CPE 45.6
CNC[C@@H]1OCc2ccccc2-c2ccccc2C(=O)N([C@@H](C)CO)C[C@@H]1C	DENV2 CPE 33!
COc1cc(C=O)ccc1OS(=O)(=O)c1ccc(NC(C)=O)cc1	FGF22 binding 1.9
CCOC(=O)c1cc(C(=O)NN)c(C)nc1C	none
C[C@@H]1CN([C@@H](C)CO)C(=O)Cc2cc(NC(=O)Cc3ccccc3)ccc2O[C@H]1CN(C)C(=O)Nc1ccc2c(c1)OCO2	none
